# Results from the supplement of paper PMC9794691.
# ± gives the standard deviation of the averaged measurements.
# What was measured:
# Test in all cases: area under confluence curve of osimertinib + compound combination regimen (DTP regrowth); compare to osimertinib-only DTP control AUC of the same experiment (AUC (confluence x time, arbitrary))
# [1] = system: H1975
# Procedure, shortened: (§1)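 The area under the IncuCyte confluence–time curve, calculated in Prism and taken as the median of triplicates where available, is the value reported. It was measured in EGFR-mutant NSCLC lines that received the EGFR inhibitor either alone, followed by a test compound, or together with a fixed-dose test compound until the persister stage (10–21 days) and then drug-free medium. Medium was refreshed every 3–4 days until the inhibitor-only wells were confluent again.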
# [2] = system: HCC2279
# Procedure, shortened: as §1
# [3] = system: HCC2935
# Procedure, shortened: as §1
# [4] = system: HCC4006
# Procedure, shortened: as §1
# [5] = system: HCC827
# Procedure, shortened: as §1
# [6] = system: II-18
# Procedure, shortened: as §1
# [7] = system: PC9
# Procedure, shortened: as §1
# [8] = test compound dose 1000 nM, dosing schedule: sequential, osimertinib-only DTP control AUC in same experiment: 10968, DMSO control AUC in same experiment: 21594
# [9] = test compound dose 1000 nM, dosing schedule: upfront, osimertinib-only DTP control AUC in same experiment: 17834, DMSO control AUC in same experiment: 21594
smiles,measurement,setting,value
COc1nn(C)cc1Nc1nccc(-c2c[nH]c3c(NC(=O)[C@@H](C)N4CCN(C)CC4)cccc23)n1 + C=CC(=O)Nc1cc(Nc2nccc(-c3cn(C)c4ccccc34)n2)c(OC)cc1N(C)CCN(C)C [osimertinib],area under confluence curve,"[1]; test compound dose 1000 nM, dosing schedule: sequential, osimertinib-only DTP control AUC in same experiment: 22968, DMSO control AUC in same experiment: 15857",19800
same,area under confluence curve,"[1]; test compound dose 1000 nM, dosing schedule: upfront, osimertinib-only DTP control AUC in same experiment: 27164, DMSO control AUC in same experiment: 15857",18200
same,area under confluence curve,"[2]; test compound dose 1000 nM, dosing schedule: sequential, osimertinib-only DTP control AUC in same experiment: 26096, DMSO control AUC in same experiment: 14404",23400
same,area under confluence curve,"[2]; test compound dose 1000 nM, dosing schedule: upfront, osimertinib-only DTP control AUC in same experiment: 33120, DMSO control AUC in same experiment: 14404",31200
same,area under confluence curve,"[3]; test compound dose 1000 nM, dosing schedule: sequential, osimertinib-only DTP control AUC in same experiment: 22314, DMSO control AUC in same experiment: 19215",20700
same,area under confluence curve,"[3]; test compound dose 1000 nM, dosing schedule: upfront, osimertinib-only DTP control AUC in same experiment: 29846, DMSO control AUC in same experiment: 19215",31500
same,area under confluence curve,"[4]; test compound dose 1000 nM, dosing schedule: sequential, osimertinib-only DTP control AUC in same experiment: 12791, DMSO control AUC in same experiment: 18415",12900
same,area under confluence curve,"[4]; test compound dose 1000 nM, dosing schedule: upfront, osimertinib-only DTP control AUC in same experiment: 17269, DMSO control AUC in same experiment: 18415",18700
same,area under confluence curve,"[5]; test compound dose 1000 nM, dosing schedule: sequential, osimertinib-only DTP control AUC in same experiment: 15330, DMSO control AUC in same experiment: 21320",10400
same,area under confluence curve,"[5]; test compound dose 1000 nM, dosing schedule: upfront, osimertinib-only DTP control AUC in same experiment: 20798, DMSO control AUC in same experiment: 21320",15000
same,area under confluence curve,"[6]; test compound dose 1000 nM, dosing schedule: sequential, osimertinib-only DTP control AUC in same experiment: 8624, DMSO control AUC in same experiment: 11834",1310
same,area under confluence curve,"[6]; test compound dose 1000 nM, dosing schedule: upfront, osimertinib-only DTP control AUC in same experiment: 10856, DMSO control AUC in same experiment: 11834",1640
same,area under confluence curve,[7]; [8],8030
same,area under confluence curve,[7]; [9],15000
Cc1nc(Nc2ncc(C(=O)Nc3c(C)cccc3Cl)s2)cc(N2CCN(CCO)CC2)n1 [Dasatinib] + C=CC(=O)Nc1cc(Nc2nccc(-c3cn(C)c4ccccc34)n2)c(OC)cc1N(C)CCN(C)C [osimertinib],area under confluence curve,"[1]; test compound dose 100 nM, dosing schedule: upfront, osimertinib-only DTP control AUC in same experiment: 18969, DMSO control AUC in same experiment: 14522",1440
same,area under confluence curve,"[2]; test compound dose 100 nM, dosing schedule: upfront, osimertinib-only DTP control AUC in same experiment: 43517, DMSO control AUC in same experiment: 29252",15300
same,area under confluence curve,"[3]; test compound dose 100 nM, dosing schedule: upfront, osimertinib-only DTP control AUC in same experiment: 10360, DMSO control AUC in same experiment: 13875",3810
same,area under confluence curve,"[4]; test compound dose 100 nM, dosing schedule: upfront, osimertinib-only DTP control AUC in same experiment: 21234, DMSO control AUC in same experiment: 16638",4610
same,area under confluence curve,"[5]; test compound dose 100 nM, dosing schedule: upfront, osimertinib-only DTP control AUC in same experiment: 39553, DMSO control AUC in same experiment: 30859",3890
same,area under confluence curve,"[6]; test compound dose 30 nM, dosing schedule: upfront, osimertinib-only DTP control AUC in same experiment: 13359, DMSO control AUC in same experiment: 11408",2420
Cc1cc2cc(C(=O)c3cnn(-c4cnc(Oc5c(F)cccc5F)cc4C)c3N)[nH]c2cc1NS(C)(=O)=O + C=CC(=O)Nc1cc(Nc2nccc(-c3cn(C)c4ccccc34)n2)c(OC)cc1N(C)CCN(C)C [osimertinib],area under confluence curve,[7]; [8],7640
same,area under confluence curve,[7]; [9],9050
Cc1c[nH]c2nc(Nc3ccc(N4CCN(C)CC4)c(F)c3)nc(-c3cccc(CC#N)c3)c12 + C=CC(=O)Nc1cc(Nc2nccc(-c3cn(C)c4ccccc34)n2)c(OC)cc1N(C)CCN(C)C [osimertinib],area under confluence curve,"[7]; test compound dose 300 nM, dosing schedule: sequential, osimertinib-only DTP control AUC in same experiment: 12535, DMSO control AUC in same experiment: 43316",1010
same,area under confluence curve,"[7]; test compound dose 300 nM, dosing schedule: sequential, osimertinib-only DTP control AUC in same experiment: 15163, DMSO control AUC in same experiment: 28684",4860
same,area under confluence curve,"[7]; test compound dose 300 nM, dosing schedule: sequential, osimertinib-only DTP control AUC in same experiment: 29087, DMSO control AUC in same experiment: 30008",25200
same,area under confluence curve,"[7]; test compound dose 300 nM, dosing schedule: upfront, osimertinib-only DTP control AUC in same experiment: 15354, DMSO control AUC in same experiment: 43316",3200
same,area under confluence curve,"[7]; test compound dose 300 nM, dosing schedule: upfront, osimertinib-only DTP control AUC in same experiment: 21337, DMSO control AUC in same experiment: 28684",6800
same,area under confluence curve,"[7]; test compound dose 300 nM, dosing schedule: upfront, osimertinib-only DTP control AUC in same experiment: 34430, DMSO control AUC in same experiment: 30008",25900
O=C(CCCCCCC(=O)Nc1ccccc1)NO [Vorinostat] + C=CC(=O)Nc1cc(Nc2nccc(-c3cn(C)c4ccccc34)n2)c(OC)cc1N(C)CCN(C)C [osimertinib],area under confluence curve,"[7]; test compound dose 1000 nM, dosing schedule: sequential, osimertinib-only DTP control AUC in same experiment: 12065, DMSO control AUC in same experiment: 48219",7830
same,area under confluence curve,"[7]; test compound dose 1000 nM, dosing schedule: sequential, osimertinib-only DTP control AUC in same experiment: 14002, DMSO control AUC in same experiment: 31239",6670
same,area under confluence curve,"[7]; test compound dose 1000 nM, dosing schedule: upfront, osimertinib-only DTP control AUC in same experiment: 22175, DMSO control AUC in same experiment: 31239",7410
same,area under confluence curve,"[7]; test compound dose 1000 nM, dosing schedule: upfront, osimertinib-only DTP control AUC in same experiment: 22645, DMSO control AUC in same experiment: 48219",10400
CS(=O)(=O)N1CCN(Cc2cc3nc(-c4cccc5[nH]ncc45)nc(N4CCOCC4)c3s2)CC1 + C=CC(=O)Nc1cc(Nc2nccc(-c3cn(C)c4ccccc34)n2)c(OC)cc1N(C)CCN(C)C [osimertinib],area under confluence curve,"[7]; test compound dose 1000 nM, dosing schedule: sequential, osimertinib-only DTP control AUC in same experiment: 1963, DMSO control AUC in same experiment: 30580",1580 ± 160
same,area under confluence curve,"[7]; test compound dose 1000 nM, dosing schedule: upfront, osimertinib-only DTP control AUC in same experiment: 8618, DMSO control AUC in same experiment: 30580",4540 ± 320
CN(C)C/C=C/C(=O)Nc1ccc(C(=O)Nc2cccc(Nc3ncc(Cl)c(-c4c[nH]c5ccccc45)n3)c2)cc1 + C=CC(=O)Nc1cc(Nc2nccc(-c3cn(C)c4ccccc34)n2)c(OC)cc1N(C)CCN(C)C [osimertinib],area under confluence curve,"[7]; test compound dose 1000 nM, dosing schedule: sequential, osimertinib-only DTP control AUC in same experiment: 11414, DMSO control AUC in same experiment: 31219",12600
same,area under confluence curve,"[7]; test compound dose 1000 nM, dosing schedule: upfront, osimertinib-only DTP control AUC in same experiment: 18848, DMSO control AUC in same experiment: 31219",21300
O=C(NC[C@H](O)CN1CCc2ccccc2C1)c1ccnc(NC2CCC2)c1 + C=CC(=O)Nc1cc(Nc2nccc(-c3cn(C)c4ccccc34)n2)c(OC)cc1N(C)CCN(C)C [osimertinib],area under confluence curve,"[1]; test compound dose 300 nM, dosing schedule: sequential, osimertinib-only DTP control AUC in same experiment: 15943, DMSO control AUC in same experiment: 20657",14900
same,area under confluence curve,"[1]; test compound dose 300 nM, dosing schedule: upfront, osimertinib-only DTP control AUC in same experiment: 27804, DMSO control AUC in same experiment: 20657",25700
same,area under confluence curve,"[2]; test compound dose 300 nM, dosing schedule: sequential, osimertinib-only DTP control AUC in same experiment: 15997, DMSO control AUC in same experiment: 40085",8560
same,area under confluence curve,"[2]; test compound dose 300 nM, dosing schedule: upfront, osimertinib-only DTP control AUC in same experiment: 28057, DMSO control AUC in same experiment: 40085",8330
same,area under confluence curve,"[3]; test compound dose 300 nM, dosing schedule: sequential, osimertinib-only DTP control AUC in same experiment: 7139, DMSO control AUC in same experiment: 15413",8090
same,area under confluence curve,"[3]; test compound dose 300 nM, dosing schedule: upfront, osimertinib-only DTP control AUC in same experiment: 19044, DMSO control AUC in same experiment: 15413",16100
same,area under confluence curve,"[4]; test compound dose 300 nM, dosing schedule: sequential, osimertinib-only DTP control AUC in same experiment: 14882, DMSO control AUC in same experiment: 10921",9080
same,area under confluence curve,"[4]; test compound dose 300 nM, dosing schedule: upfront, osimertinib-only DTP control AUC in same experiment: 18913, DMSO control AUC in same experiment: 10921",6670
same,area under confluence curve,"[5]; test compound dose 300 nM, dosing schedule: sequential, osimertinib-only DTP control AUC in same experiment: 5666, DMSO control AUC in same experiment: 43928",5240
same,area under confluence curve,"[5]; test compound dose 300 nM, dosing schedule: upfront, osimertinib-only DTP control AUC in same experiment: 19044, DMSO control AUC in same experiment: 43928",24000
same,area under confluence curve,"[6]; test compound dose 300 nM, dosing schedule: sequential, osimertinib-only DTP control AUC in same experiment: 21122, DMSO control AUC in same experiment: 7080",18800
same,area under confluence curve,"[6]; test compound dose 300 nM, dosing schedule: upfront, osimertinib-only DTP control AUC in same experiment: 22894, DMSO control AUC in same experiment: 7080",6900
same,area under confluence curve,"[7]; test compound dose 100 nM, dosing schedule: sequential, osimertinib-only DTP control AUC in same experiment: 12891, DMSO control AUC in same experiment: 44384",979
same,area under confluence curve,"[7]; test compound dose 100 nM, dosing schedule: upfront, osimertinib-only DTP control AUC in same experiment: 16570, DMSO control AUC in same experiment: 44384",3800
